# Where “and” joins values, the source holds several entries; their conditions need not be identical. Equal entries are not always repeated. Inconclusive results are not listed. Where a structure was tested more than once in an assay, its records may differ in their call. Calls of active or inactive are those of the source. The calls were made as follows: active = hit-call score of the fitted dose curve at least 0.9, where 1 is the maximum; inconclusive = response in the unintended direction; inactive = score below 0.9.
# Legend:
# [1] = TOX21_p53_BLA_p3_viability: Viability Assessment in the Tox21 HCT-116 p53 Agonism Beta-lactamase Assay, Phase 3 (AID 2283593);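 also: cells exposed to compound for 16 h before reading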
# Method in brief: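 Cellular ATP was quantified by CellTiter-Glo luminescence, read after 30 min at room temperature. Beforehand, HCT116 cells (4000/well) received compound 5 h post-seeding, 217-fold diluted from DMSO, then incubated 16 h at 37C.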
# [2] = target: Cellular tumor antigen p53 (Homo sapiens) (UniProt P04637); assay: TOX21_p53_BLA_p3_ratio: Tox21 HCT-116 p53 Agonism Beta-lactamase Assay, Ratio, Phase 3 (AID 2283596)
# Sequence of Cellular tumor antigen p53 (Homo sapiens) (P04637 whole entry, looked up): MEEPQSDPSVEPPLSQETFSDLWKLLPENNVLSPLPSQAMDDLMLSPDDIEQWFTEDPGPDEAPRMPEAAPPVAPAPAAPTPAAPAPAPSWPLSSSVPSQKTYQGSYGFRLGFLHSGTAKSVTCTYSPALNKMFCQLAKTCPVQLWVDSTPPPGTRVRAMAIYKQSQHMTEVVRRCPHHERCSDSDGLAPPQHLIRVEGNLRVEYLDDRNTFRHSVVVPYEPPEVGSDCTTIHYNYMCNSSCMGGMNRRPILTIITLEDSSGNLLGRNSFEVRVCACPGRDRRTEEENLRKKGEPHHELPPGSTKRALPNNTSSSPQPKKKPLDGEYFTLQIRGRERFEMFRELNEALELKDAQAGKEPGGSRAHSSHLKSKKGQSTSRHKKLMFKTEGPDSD
# Method in brief: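 HCT116 p53-bla cells (4000/well) given compound in DMSO (217-fold dilution) after 5 h, incubated 16 h at 37C. CCF4-AM substrate 2 h at room temperature; 460/530 nm emission ratio, gain fitted against DMSO.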
# [3] = TOX21_p53_BLA_p4_viability: Viability Assessment in the Tox21 HCT-116 p53 Agonism Beta-lactamase Assay, Phase 4 (AID 2283597);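 also: hits lower the luminescence signal meaning cytotoxicity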
# Method in brief: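 HCT-116 p53-bla cells, 4000/well, dosed after 5 h attachment and incubated 16 h at 37 °C, 5% CO2. Viability from CellTiter-Glo ATP luminescence after 30 min at room temperature, taken after the beta-lactamase read; loss of signal indicates cytotoxicity.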
# [4] = target: Cellular tumor antigen p53 (Homo sapiens) (UniProt P04637); assay: TOX21_p53_BLA_p5_ratio: Tox21 HCT-116 p53 Agonism Beta-lactamase Assay, Ratio, Phase 5 (AID 2283599)
# Method in brief: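 Beta-lactamase reporter ratio (blue 460 nm over green 530 nm, 405 nm excitation) after 2 h CCF4-AM loading, in HCT-116 cells exposed 16 h at 37 C to compounds pinned at 217-fold dilution. Increases relative to DMSO baseline scored.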
# [5] = TOX21_p53_BLA_p5_viability: Viability Assessment in the Tox21 HCT-116 p53 Agonism Beta-lactamase Assay, Phase 5 (AID 2283600)
# Method in brief: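 HCT-116 p53 beta-lactamase reporter cells, 4000/well, were exposed to compound (pin transfer, 217-fold dilution) for 16 hours at 37C. Cellular ATP was read by CellTiter-Glo luminescence after 30 min at room temperature.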
# [6] = target: Cellular tumor antigen p53 (Homo sapiens) (UniProt P04637); assay: TOX21_p53_BLA_p4_ratio: Tox21 HCT-116 p53 Agonism Beta-lactamase Assay, Ratio, Phase 4 (AID 2283601)
# Method in brief: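 Signal is the blue/green (460nm/530nm) ratio of cleaved versus uncleaved CCF4-AM substrate, read after 2 h substrate loading. Cells were HCT116 carrying the p53-responsive beta-lactamase reporter, dosed 16 h at 37C, 5% CO2; CellTiter-Glo measured in parallel.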
smiles,measurement,setting,value
CC(=O)c1ccc(S(=O)(=O)NC(=O)NC2CCCCC2)cc1,outcome,[1],inactive
same,outcome,[2],inactive
same,outcome,[3],inactive
same,outcome,[4],inactive
same,outcome,[5],inactive
c1ccc(Nc2cccc3ccccc23)cc1,outcome,[1],inactive
same,outcome,[2],inactive
same,AC50,[3],43.6 µM (active) and 82.6 µM (active)
same,AC50,[4],82.2 µM (active)
same,outcome,[4],inactive
same,outcome,[5],inactive
same,AC50,[6],74.3 µM (active)
same,outcome,[6],inactive
CC(C)(O)Cc1ccccc1,outcome,[1],inactive
same,outcome,[2],inactive
same,outcome,[3],inactive
same,outcome,[4],inactive
same,outcome,[5],inactive
O=C(O)/C=C/c1ccccc1,outcome,[1],inactive
same,outcome,[2],inactive
same,outcome,[3],inactive
same,outcome,[4],inactive
same,outcome,[5],inactive
C=C[C@@]1(C)CC(=O)[C@]2(O)[C@@]3(C)[C@@H](O)CCC(C)(C)[C@@H]3[C@H](O)[C@H](OC(C)=O)[C@@]2(C)O1,outcome,[1],inactive
same,outcome,[2],inactive
same,AC50,[3],27.1 µM (active)
same,outcome,[3],inactive
same,outcome,[4],inactive
same,outcome,[5],inactive
same,outcome,[6],inactive
O=C(O[C@@H]1Cc2c(O)cc(O)cc2O[C@@H]1c1cc(O)c(O)c(O)c1)c1cc(O)c(O)c(O)c1,outcome,[1],inactive
same,outcome,[2],inactive
same,outcome,[3],inactive
same,outcome,[4],inactive
same,outcome,[5],inactive
COC(=O)CC(C)CCC=C(C)C (configuration not stated),outcome,[1],inactive
same,outcome,[2],inactive
same,outcome,[3],inactive
same,outcome,[4],inactive
same,outcome,[5],inactive
CCCCCCCOC(=O)c1ccc(O)cc1,AC50,[1],44.2 µM (active)
same,outcome,[1],inactive
same,AC50,[2],74.5 µM (active)
same,outcome,[2],inactive
same,AC50,[3],51.3 µM (active)
same,outcome,[3],inactive
same,AC50,[4],74.3 µM (active)
same,outcome,[4],inactive
same,outcome,[5],inactive
same,AC50,[6],68.3 µM (active)
same,outcome,[6],inactive
CCCCNS(=O)(=O)c1ccccc1,outcome,[1],inactive
same,outcome,[2],inactive
same,outcome,[3],inactive
same,outcome,[4],inactive
same,outcome,[5],inactive
COc1ccc(C(=O)/C(Br)=C\C(=O)O)cc1,AC50,[1],74.8 µM (active)
same,outcome,[1],inactive
same,AC50,[2],14.4 µM (active) and 25.8 µM (active)
same,AC50,[3],76.7 µM (active) and 44.5 µM (active)
same,AC50,[4],21 µM (active) and 21.6 µM (active)
same,AC50,[5],39.1 µM (active)
same,outcome,[5],inactive
same,AC50,[6],60 µM (active) and 27.2 µM (active)
O=C1CCCCCCCCCCCN1,outcome,[1],inactive
same,outcome,[2],inactive
same,outcome,[3],inactive
same,outcome,[4],inactive
same,outcome,[5],inactive
Cc1noc(NS(=O)(=O)c2ccc(N)cc2)c1C,outcome,[1],inactive
same,outcome,[2],inactive
same,outcome,[3],inactive
same,outcome,[4],inactive
same,outcome,[5],inactive
CCCCCCCCCCCCc1ccc(O)cc1,AC50,[1],39.9 µM (active)
same,AC50,[2],49.9 µM (active)
same,AC50,[3],16.3 µM (active)
same,AC50,[4],52.1 µM (active)
same,AC50,[5],24 µM (active)
CC(C)(c1ccccc1)c1ccc(Nc2ccc(C(C)(C)c3ccccc3)cc2)cc1,outcome,[1],inactive
same,outcome,[2],inactive
same,outcome,[3],inactive
same,outcome,[4],inactive
same,outcome,[5],inactive
CC(C)[N+](C)(CCOC(=O)C1c2ccccc2Oc2ccccc21)C(C)C,outcome,[1],inactive
same,outcome,[2],inactive
same,outcome,[3],inactive
same,outcome,[4],inactive
same,outcome,[5],inactive
CCCCCOC(=O)CCCCC,outcome,[1],inactive
same,outcome,[2],inactive
same,outcome,[3],inactive
CCCCC/C=C\C/C=C\CCCCCCCC(=O)O,AC50,[1],47.2 µM (active)
same,outcome,[1],inactive
same,AC50,[2],72 µM (active)
same,outcome,[2],inactive
same,outcome,[3],inactive
same,AC50,[4],86.3 µM (active)
same,outcome,[4],inactive
same,AC50,[5],80.5 µM (active)
same,outcome,[5],inactive
same,outcome,[6],inactive
O=c1c(O)c(-c2ccc(O)cc2O)oc2cc(O)cc(O)c12,outcome,[1],inactive
C=C(C)C(=O)OCC(O)COc1ccc(C(C)(C)c2ccc(OCC(O)COC(=O)C(=C)C)cc2)cc1 (configuration not stated),outcome,[1],inactive
same,AC50,[2],86.7 µM (active)
same,AC50,[3],46.1 µM (active)
same,outcome,[4],inactive
same,outcome,[5],inactive
C=C1C[C@H]2[C@@H]3C=C(C)C4=CC(=O)CC[C@]4(C)[C@H]3CC[C@]2(C)[C@@]1(OC(C)=O)C(C)=O,outcome,[1],inactive
same,outcome,[2],inactive
same,outcome,[3],inactive
same,outcome,[4],inactive
same,outcome,[5],inactive
CC1C(C)(C)C2=C(C(=O)CCC2)C1(C)C (configuration not stated),outcome,[1],inactive
same,outcome,[2],inactive
same,outcome,[3],inactive
same,outcome,[4],inactive
same,outcome,[5],inactive
C=C(C)C(=O)OCCOC(=O)C(=C)C,outcome,[1],inactive
same,outcome,[2],inactive
same,outcome,[3],inactive
same,outcome,[4],inactive
same,outcome,[5],inactive
CC1(C)[C@@H]2CC[C@@]1(C)C(=O)C2,outcome,[1],inactive
same,outcome,[2],inactive
same,outcome,[3],inactive
same,outcome,[4],inactive
same,outcome,[5],inactive
O=C(Nc1ccccc1)c1cc(Cl)ccc1O,outcome,[1],inactive
same,AC50,[2],4.05 µM (active)
same,AC50,[3],12.6 µM (active)
same,AC50,[4],13.7 µM (active)
same,outcome,[5],inactive
Oc1c(Cl)cc(Cl)c(Cl)c1Cl,outcome,[1],inactive
same,AC50,[2],17 µM (active) and 27.1 µM (active)
same,outcome,[3],inactive
same,AC50,[4],27 µM (active) and 21.1 µM (active)
same,outcome,[5],inactive
CC1=CCC(C(C)C)C=C1 (configuration not stated),outcome,[1],inactive
CN(C)c1ccc2nc3ccc(=[N+](C)C)cc-3sc2c1,AC50,[1],23 µM (active)
same,outcome,[1],inactive
same,AC50,[2],34.3 µM (active)
same,outcome,[2],inactive
same,AC50,[3],10.8 µM (active)
same,outcome,[3],inactive
same,AC50,[4],45.7 µM (active) and 13 µM (active)
same,outcome,[4],inactive
same,outcome,[5],inactive
O=C(O)C1CCC(C(=O)O)CC1 (configuration not stated),outcome,[1],inactive
same,outcome,[2],inactive
same,AC50,[3],82.4 µM (active)
same,outcome,[4],inactive
C=C(C)OC(C)=O,outcome,[1],inactive
same,outcome,[2],inactive
same,outcome,[3],inactive
same,outcome,[4],inactive
same,outcome,[5],inactive
CC(C)(CO)COC(=O)C(C)(C)CO,outcome,[1],inactive
same,outcome,[2],inactive
same,outcome,[3],inactive
same,outcome,[4],inactive
same,outcome,[5],inactive
O=C(Cl)c1c(Cl)c(Cl)c(C(=O)Cl)c(Cl)c1Cl,outcome,[1],inactive
same,outcome,[2],inactive
same,outcome,[3],inactive
same,outcome,[4],inactive
same,outcome,[5],inactive
CC(CC(C)C)=NO,outcome,[1],inactive
same,outcome,[2],inactive
same,outcome,[3],inactive
same,outcome,[4],inactive
Oc1ccc(-c2ccccc2)c(Cl)c1,outcome,[1],inactive
same,outcome,[2],inactive
same,AC50,[3],60.8 µM (active)
same,outcome,[4],inactive
same,outcome,[5],inactive
CCCCCCCCCCCCCCCCCCOS(=O)(=O)O,AC50,[1],66.9 µM (active)
same,AC50,[2],86.5 µM (active)
same,outcome,[3],inactive
same,outcome,[4],inactive
same,outcome,[5],inactive
C=CCNCC=C,outcome,[1],inactive
same,AC50,[2],84.2 µM (active)
same,outcome,[2],inactive
same,outcome,[4],inactive
same,outcome,[5],inactive
same,outcome,[6],inactive
